The panel holds about 83,000 compounds, 20% with a hit somewhere; the sample as a whole holds those more often.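 Single-dose data. Exposure time 48 hours. Values below 10 considered active.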 Values without a mark were called inactive. Activity calls are given as the source filed them.

Our source for the growth values is PubChem BioAssay (NCI).

One assay concerns HCT-116 colon. As to the kind of experiment: NCI-60 one-dose screen, 48 h (100 = growth as untreated, 0 = no growth, -100 = all killed). The settings on record: 10 µM unless noted.
As for `Cn1cc(C2=C(c3cn(C4CCN(Cc5ccccn5)CC4)c4ccccc34)C(=O)NC2=O)c2ccccc21`, the growth was 38.2%. Still for that read-out and setting: the value for `O=C1OCCC1Br` (configuration not stated) was 103%; that for `CC(CO)NC1CCCCC1` (configuration not stated) was 105%; that for `CC[C@H](C)[C@H](NC(=O)C12CC(NC(C)=O)(C1)C2)C(=O)N(C)[C@H](C[C@@H](OC(C)=O)c1nc(C(=O)N[C@@H](Cc2ccccc2)C[C@H](C)C(=O)OC)cs1)C(C)C` was 3.73% (active).

For `CC[C@H](C)[C@H](NC(=O)NC(C)(C)C)C(=O)N(C)[C@H](C[C@@H](OC(C)=O)c1nc(C(=O)N[C@@H](Cc2ccccc2)C[C@H](C)C(=O)OC)cs1)C(C)C`, the growth was 1.01% (active).

Take `ClCCN(CCCl)Cc1ccc(Nc2ccnc3cc(Cl)ccc23)cc1`: the growth is 36.5%.

Consider `CC12CC(=O)C3(SC#N)C(CCC4=CC(=O)CCC43C)C1CCC2=O` (configuration not stated), for which the growth was 39.7%. Take `CCn1c2ccccc2c2cc(C(=O)c3ccc(C)c4ccccc34)ccc21`: the growth was 12.1%. The same measure, in the same setting: the value for `COc1ccc([As]=[As]c2ccc(OC)c(NCS(=O)(=O)O)c2)cc1NCS(=O)(=O)O` (configuration not stated) was -60.2% (active); that for `NC1CC2CCCCC2CC1(O)c1ccccc1` (configuration not stated) was 93.7%.

With `N/C(=N/N=C/c1ccncc1)N[N+](=O)[O-]`, the growth was 102%. For `O=C1CCC2(O)[C@@H]3Cc4ccc(O)c5c4[C@]2(CCN3Cc2ccoc2)C1O5` (some centres not stated), the growth is 88.1%. On the same count and under the same terms, the value for `CCOP(=O)(Nc1ccc2c(c1)/C(=N/NC(N)=S)c1ccccc1-2)OCC` was 103%; that for `O=C(N/N=C\c1ccc(N(CCCl)CCCl)cc1Cl)c1cccnc1` was 43%; that for `COC(=O)CCc1c[nH]c2ccc(N(CCCl)CCCl)cc12` was 53.1%.

`COc1cc(C=Nc2cccc(C(=O)O)c2)ccc1N(CCCl)CCCl`: the growth is 104%. Still for that read-out and setting: the value for `C/C(CC(C)(C)N1CC1)=N\NC(=O)Nc1cccc2ccccc12` was 46.5%. For `CCCCNC(c1ccc(Cl)cc1)C(O)c1ccc(Cl)cc1` (configuration not stated), the growth is 5.84% (active).

As to `O=C(O)CNC(=O)C(Cl)(Cl)Cl`, the growth is 107%.

`CC1(C)[C@H](O)[C@H](F)C[C@@]2(C)Oc3ccc(C(=O)Nc4ccc5c(c4)NC(=O)C54CCN(CCCCC#N)CC4)cc3C[C@H]12`: the growth was 18.5%.

On to `COC(=O)[C@@H](C)C[C@H](Cc1ccccc1)NC(=O)c1csc([C@@H](C[C@H](C(C)C)N(C)C(=O)[C@@H](NC(=O)[C@H]2CCCCN2C)C(C)C)OC(C)=O)n1`, for which the growth is -21.2% (active).

In the case of `N#CCCNc1ccccc1`, the growth is 108%. The same measure, in the same setting: the value for `CCCCCC1(CCBr)C(=O)NC(=O)NC1=O` was 106%; that for `CC[C@H](C)[C@H](NC(=O)[C@H]1CCCCN1C)C(=O)N(C)[C@H](CCc1nc(C(=O)N[C@@H](Cc2ccccc2)C[C@H](C)C(=O)OC)cs1)C(C)C` was 1.83% (active); that for `COC(=O)[C@@H](C)C[C@H](Cc1ccccc1)NC(=O)c1csc([C@@H](C[C@H](C(C)C)N(C)C(=O)[C@@H](NC(=O)[C@H]2CCCCN2C)C(C(F)(F)F)C(F)(F)F)OC(C)=O)n1` was -10.3% (active). Still for that read-out and setting: the value for `NC(CCl)CCl` was 107%; that for `[Cl][Hg][n]1c(-c2ccco2)nc2ccccc21` was 99.7%; that for `Cc1cc(N(CCCl)CCCl)ccc1C=Nc1ccccc1-c1ccccc1` was 75.8%. Same read-out and setting: as for `CCC1CN1CCCCN1CC1CC` (configuration not stated), the figure is 98.7%.

As for `COC(=O)[C@@H](C)C[C@H](Cc1ccccc1)NC(=O)c1csc([C@@H](C[C@H](C(C)C)N(C)C(=O)[C@@H](NC(=O)C23CC(NC(C)=O)(C2)C3)C2CC2)OC(C)=O)n1`, the growth was 20.6%. On the same count and under the same terms, as for `O=[N+]([O-])CC(O)C(Cl)(Cl)Cl` (configuration not stated), the figure is 102%. With `O=[N+]([O-])c1ccc(OP(=O)(CCl)N(CCCl)CCCl)cc1` (configuration not stated), the growth is 97.9%. Still for that read-out and setting: the value for `CCOc1ccc(/C=C/[N+](=O)[O-])cc1` was -31.6% (active); that for `CN(C)CCCOc1ccc2c(c1)c(C(=O)C(=O)NCCO)cn2Cc1ccccc1` was 98.7%; that for `O=C(CC1(O)C(=O)Nc2ccc(Cl)cc21)c1ccc(C(=O)NCC2CCC3(CC2)OOC2(CCCCC2)OO3)cc1` (configuration not stated) was 41.6%.

A further assay deals with HCC-2998 colon. The description is as above. The settings on record: 10 µM unless noted.
As for `Cn1cc(C2=C(c3cn(C4CCN(Cc5ccccn5)CC4)c4ccccc34)C(=O)NC2=O)c2ccccc21`, the growth is 31.4%. Take `O=C1OCCC1Br` (configuration not stated): the growth is 102%. Regarding `CC(CO)NC1CCCCC1` (configuration not stated), the growth is 106%. On to `CC[C@H](C)[C@H](NC(=O)C12CC(NC(C)=O)(C1)C2)C(=O)N(C)[C@H](C[C@@H](OC(C)=O)c1nc(C(=O)N[C@@H](Cc2ccccc2)C[C@H](C)C(=O)OC)cs1)C(C)C`, for which the growth is 24.8%.

Regarding `CC[C@H](C)[C@H](NC(=O)NC(C)(C)C)C(=O)N(C)[C@H](C[C@@H](OC(C)=O)c1nc(C(=O)N[C@@H](Cc2ccccc2)C[C@H](C)C(=O)OC)cs1)C(C)C`, the growth is 20%.

For `ClCCN(CCCl)Cc1ccc(Nc2ccnc3cc(Cl)ccc23)cc1`, the growth is 71%. On to `O=C(N/N=C\c1ccc(N(CCCl)CCCl)cc1)c1cccc([N+](=O)[O-])c1`, for which the growth is 101%. Same read-out and setting: the value for `O=[N+]([O-])c1c(Br)sc(Br)c1[N+](=O)[O-]` was 68%; that for `CC12CC(=O)C3(SC#N)C(CCC4=CC(=O)CCC43C)C1CCC2=O` (configuration not stated) was 105%; that for `CCn1c2ccccc2c2cc(C(=O)c3ccc(C)c4ccccc34)ccc21` was 29.6%. Still for that read-out and setting: the value for `COc1ccc([As]=[As]c2ccc(OC)c(NCS(=O)(=O)O)c2)cc1NCS(=O)(=O)O` (configuration not stated) was 57.5%. Same read-out and setting: the value for `NC1CC2CCCCC2CC1(O)c1ccccc1` (configuration not stated) was 109%; that for `N/C(=N/N=C/c1ccncc1)N[N+](=O)[O-]` was 109%; that for `O=C1CCC2(O)[C@@H]3Cc4ccc(O)c5c4[C@]2(CCN3Cc2ccoc2)C1O5` (some centres not stated) was 104%. Consider `CCOP(=O)(Nc1ccc2c(c1)/C(=N/NC(N)=S)c1ccccc1-2)OCC`, for which the growth was 119%. Still for that read-out and setting: as for `O=C(N/N=C\c1ccc(N(CCCl)CCCl)cc1Cl)c1cccnc1`, the figure is 76.8%; as for `COC(=O)CCc1c[nH]c2ccc(N(CCCl)CCCl)cc12`, 84%. On to `COc1cc(C=Nc2cccc(C(=O)O)c2)ccc1N(CCCl)CCCl`, for which the growth was 74.4%.

On to `C/C(CC(C)(C)N1CC1)=N\NC(=O)Nc1cccc2ccccc12`, for which the growth is 75.3%. Same read-out and setting: as for `CCCCNC(c1ccc(Cl)cc1)C(O)c1ccc(Cl)cc1` (configuration not stated), the figure is -55.7% (active); as for `O=C(O)CNC(=O)C(Cl)(Cl)Cl`, 104%; as for `CC1(C)[C@H](O)[C@H](F)C[C@@]2(C)Oc3ccc(C(=O)Nc4ccc5c(c4)NC(=O)C54CCN(CCCCC#N)CC4)cc3C[C@H]12`, 68.5%. On the same count and under the same terms, the value for `COC(=O)[C@@H](C)C[C@H](Cc1ccccc1)NC(=O)c1csc([C@@H](C[C@H](C(C)C)N(C)C(=O)[C@@H](NC(=O)[C@H]2CCCCN2C)C(C)C)OC(C)=O)n1` was 12.9%; that for `N#CCCNc1ccccc1` was 106%; that for `CCCCCC1(CCBr)C(=O)NC(=O)NC1=O` was 115%. Still for that read-out and setting: as for `CC[C@H](C)[C@H](NC(=O)[C@H]1CCCCN1C)C(=O)N(C)[C@H](CCc1nc(C(=O)N[C@@H](Cc2ccccc2)C[C@H](C)C(=O)OC)cs1)C(C)C`, the figure is 20.7%; as for `COC(=O)[C@@H](C)C[C@H](Cc1ccccc1)NC(=O)c1csc([C@@H](C[C@H](C(C)C)N(C)C(=O)[C@@H](NC(=O)[C@H]2CCCCN2C)C(C(F)(F)F)C(F)(F)F)OC(C)=O)n1`, 19.9%.

Consider `NC(CCl)CCl`, for which the growth is 101%.

As for `[Cl][Hg][n]1c(-c2ccco2)nc2ccccc21`, the growth was 116%.

As for `Cc1cc(N(CCCl)CCCl)ccc1C=Nc1ccccc1-c1ccccc1`, the growth was 96.9%. On to `CCC1CN1CCCCN1CC1CC` (configuration not stated), for which the growth is 100%. Consider `COC(=O)[C@@H](C)C[C@H](Cc1ccccc1)NC(=O)c1csc([C@@H](C[C@H](C(C)C)N(C)C(=O)[C@@H](NC(=O)C23CC(NC(C)=O)(C2)C3)C2CC2)OC(C)=O)n1`, for which the growth was 49.3%. Turning to `O=[N+]([O-])CC(O)C(Cl)(Cl)Cl` (configuration not stated), the growth was 106%. In the case of `O=[N+]([O-])c1ccc(OP(=O)(CCl)N(CCCl)CCCl)cc1` (configuration not stated), the growth is 105%. Consider `CCOc1ccc(/C=C/[N+](=O)[O-])cc1`, for which the growth was 23.7%. Same read-out and setting: the value for `CN(C)CCCOc1ccc2c(c1)c(C(=O)C(=O)NCCO)cn2Cc1ccccc1` was 115%. Consider `O=C(CC1(O)C(=O)Nc2ccc(Cl)cc21)c1ccc(C(=O)NCC2CCC3(CC2)OOC2(CCCCC2)OO3)cc1` (configuration not stated), for which the growth is 83.6%.
